# Source: the supplement of paper PMC12636033
# ± gives the standard deviation of the averaged measurements. Whole data set: some 33,000 sequences, median “E-score (rank enrichment, -0.5 to 0.5)” near -0.0043, cut for the highest 2% near 0.24. For the sample, the highest values were picked, then their nearest neighbours and some sequences at random.
# Tested on: 2Sp-muMax20 (muMax20 with two 2,6-bis(methyl)pyridine Cys staples)
# Assay: PBM 8-mer E-score (E-score (rank enrichment, -0.5 to 0.5)); higher = stronger preferential binding
# Protocol: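 Protein binding microarray (universal PBM chip covering all 10-mers in fixed probe flanks) with chemically synthesized human Max(13-93) bHLH-LZ analogs (not full-length Max) bearing noncanonical residues (hArg, Tha, Aib, Nle at 65) and aromatic Cys staples. Read-out per 8-mer (and its reverse complement): E-score (rank-based enrichment, -0.5 to 0.5) and Z-score of median probe intensity.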
row,Sequence,PBM 8-mer E-score
1,AACCATTA,0.293 ± 0.0072
2,CTACCCAA,0.0921 ± 0.061
3,ACCCCAGA,0.102 ± 0.066
4,TTAGTCAA,-0.0593 ± 0.046
5,CAAGAGCC,-0.0162 ± 0.036
6,GGTTCAAC,-0.145 ± 0.05
7,ACTACTAT,0.146 ± 0.12
8,ATTGTCTG,0.0837 ± 0.039
9,AAATTGAT,0.113 ± 0.046
10,ATGGATGC,0.0345 ± 0.13
11,AACGCGCG,0.263 ± 0.023
12,CTATCATA,0.185 ± 0.013
13,ATGCTTTG,0.239 ± 0.036
14,CAAAACCA,0.218 ± 0.056
15,CCCACCCC,0.332 ± 0.046
16,CCCAGCTC,-0.0772 ± 0.05
17,AGTACAAA,0.134 ± 0.1
18,AAACGGTG,-0.0442 ± 0.0089
19,CCGTTACC,-0.0555 ± 0.027
20,AGTGGAAA,0.185 ± 0.0052
21,CGCACGCG,0.178 ± 0.032
22,ATCCAGTA,0.134 ± 0.028
23,ATAGTTGA,0.121 ± 0.077

row,Sequence,PBM 8-mer E-score
1,CTAAGTTA,0.0843 ± 0.017
2,CTAATTGA,-0.0167 ± 0.015
3,CCTCAGGA,-0.147 ± 0.12
4,CATAGTAA,0.159 ± 0.099
5,TATCCGCA,0.0196 ± 0.089
6,CCACCCCC,-0.0899 ± 0.002
7,ATATCAAT,0.172 ± 0.089
8,AGCACGTG,0.4333 ± 0.0023
9,AGCATGCC,0.0906 ± 0.028
10,CTACGTAA,0.0719 ± 0.058
11,ATTAATTG,0.157 ± 0.057
12,ATGGGGAC,0.0501 ± 0.13
13,AGTAGAAC,0.0268 ± 0.014
14,AGAGGACT,-0.0403 ± 0.059
15,ACTCCTAG,-0.146 ± 0.087
16,ATGATAGA,0.079 ± 0.01
17,CCCATAAG,0.182 ± 0.018
18,CATTATAC,0.218 ± 0.0061
19,AAGGCCGC,-0.0467 ± 0.032
20,CGTGGAAG,0.163 ± 0.035
21,ATTACTGA,0.103 ± 0.074
22,GATACGCA,0.0806 ± 0.032
23,ACCTCCAC,-0.105 ± 0.0033

row,Sequence,PBM 8-mer E-score
1,CGCCCCAC,0.303 ± 0.0035
2,GTGGGGGA,0.0699 ± 0.011
3,TTAGGAAA,-0.00284 ± 0.012
4,GAAAAGGC,0.308 ± 0.013
5,ATATTGCC,0.238 ± 0.0041
6,AGGTAGAG,-0.122 ± 0.024
7,ACGGGACC,-0.245 ± 0.039
8,GGCGAGAC,-0.0185 ± 0.036
9,CGGGTACA,-0.205 ± 0.03
10,AGGGCGGG,0.311 ± 0.011
11,GTCTCTCA,-0.0452 ± 0.0099
12,AGACTGTC,-0.179 ± 0.036
13,AGGGTCTG,-0.168 ± 0.019
14,AATACCTA,0.244 ± 0.03
15,ACCGCAAA,-0.161 ± 0.043
16,ATCAAACA,0.26 ± 0.0065
17,CACGCTCG,0.245 ± 0.0082
18,ATGGTCCG,-0.11 ± 0.052
19,AAATAAAA,0.175 ± 0.059
20,ATTTCAAA,0.0933 ± 0.0025
21,ACATTATA,0.282 ± 0.0059
22,AGCATTAG,0.0579 ± 0.1
23,ATCTGTTC,0.11 ± 0.068

row,Sequence,PBM 8-mer E-score
1,CCATAGTA,0.144 ± 0.0076
2,AAATATAA,0.255 ± 0.03
3,CGGTGGAA,-0.19 ± 0.09
4,CTATTGCC,-0.045 ± 0.019
5,GCTGAGAA,-0.111 ± 0.028
6,CCTTTTTA,-0.0668 ± 0.03
7,AATTGCCG,-0.00487 ± 0.03
8,AAGCTTAT,0.25 ± 0.032
9,CCTGTATA,0.0769 ± 0.072
10,CCGTTACA,0.0269 ± 0.097
11,AGTTCACA,0.0105 ± 0.0032
12,ATAATCAC,0.0279 ± 0.026
13,AACAGGAA,-0.0894 ± 0.071
14,GATACCTA,0.155 ± 0.013
15,ATGGGGCC,-0.0651 ± 0.11
16,GACAGATC,0.0282 ± 0.0066
17,TATGCGCA,0.267 ± 0.026
18,TCATATAA,0.227 ± 0.045
19,CATATTAA,0.247 ± 0.019
20,AGTCCTTC,-0.195 ± 0.04
21,GATCAGTA,0.141 ± 0.0015
22,GCACGTTA,0.113 ± 0.039
23,CAACCCAA,0.0124 ± 0.094

row,Sequence,PBM 8-mer E-score
1,ACACGTGA,0.412 ± 0.034
2,ACAATACC,0.273 ± 0.015
3,GGCAACAC,0.0268 ± 0.038
4,CGAGTAAC,-0.108 ± 0.036
5,ACGAGCCG,-0.0923 ± 0.041
6,AAGTTCTA,0.0127 ± 0.022
7,CTGCAACC,-0.145 ± 0.031
8,CGCTATAG,0.0363 ± 0.071
9,GAAGTCTA,0.0975 ± 0.1
10,ATCGAAGC,-0.0587 ± 0.14
11,CGCAAATC,-0.0745 ± 0.17
12,AACTACAC,0.257 ± 0.011
13,GCAGATAC,0.04 ± 0.079
14,ACCCCCAA,-0.142 ± 0.059
15,ACGCACAT,0.24 ± 0.091
16,CCACACTA,0.261 ± 0.026
17,AATTAAGA,0.214 ± 0.0075
18,ATTAAGGC,0.0884 ± 0.038
19,ACGTGCTG,0.12 ± 0.063
20,CAATAATA,0.247 ± 0.045
